Source: PubChem BioAssay (The Scripps Research Institute Molecular Screening Center)
Sampled rows, rich in hits. Any-hit rate of the full collection: about 2.3%.
PLC-gamma1 inh – inhibitors of human phospholipase C gamma1. inhibition, % at 12.2 µM. 370,000 compounds, 0.84% hits. P19174. purified PLC-gamma1, fluorogenic substrate, fluorescence. AID 720700
MBD2 DNA inh – blocks human MBD2 binding to methylated DNA; Q9UBB5; TR-FRET, MBD2 binding to methylated oligonucleotide; inhibition, % at 4.4 µM; 370,000 compounds, 0.31% hits; AID 686964; in the data active means inhibition above about 13%
PLCb3 inh – inhibitors of human phospholipase C beta3; Purified PLC-beta3, fluorogenic substrate, fluorescence; inhibition, % at 12.2 µM; 370,000 compounds, 0.18% hits; in the data active means inhibition above about 11%;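 further: 0% = median of compound wells on plate and 100% = full blocker control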
UHRF1 binding – UHRF1 methyl-DNA binding inhibition | Q96T88 | UHRF1 binding to methylated oligo, TR-FRET | inhibition, % at 4.4 µM | 370,000 compounds, 0.75% hits | AID 687016; in the data active means inhibition above about 21%;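 further: UHRF1 SRA domain binding a hemimethylated CpG hairpin DNA probe; 0% = median of test compound wells and 100% = reference inhibitor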
LEDGF integ inh – blocks HIV-1 LEDGF/p75-dependent DNA integration. TR-FRET IN-LEDGF/p75 DNA integration, Eu/Cy5. inhibition, % at 3.7 µM. 370,000 compounds, 0.64% hits. AID 743269;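 active means inhibition above the screen-wide mean plus 3 SD, cut at about 13% in these data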;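 further: signal is the Cy5 over europium emission ratio at 671 and 618 nm; 0% = plate median of compound wells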
PLCgamma1 ctr – counter-screen for PLC-beta3 inhibitors: inhibitors of human PLC-gamma1; shares compounds with PLC-gamma1 inh; purified PLC-gamma1, fluorogenic substrate, fluorescence; inhibition, % at 12.3 µM; 3,300 compounds, 3.1% hits; AID 743258
PLCbeta3 conf – confirmation of human PLC-beta3 inhibitors; purified PLC-beta3, fluorogenic substrate fluorescence; inhibition, % at 12.3 µM; AID 743261; shares compounds with PLC-gamma1 inh; 3,300 compounds, 1% hits; in the data active means inhibition above about 11%
* hit, by the source's call; x = not tested or not shown. Unless noted, no stated cut-off is given here; in the data, active means inhibition above about 9.5%; inactive means the rest.

SMILES	PLC-gamma1 inh	MBD2 DNA inh	PLCb3 inh	UHRF1 binding	LEDGF integ inh	PLCgamma1 ctr	PLCbeta3 conf
O=c1c2ccc(Cl)cc2[nH]c(=S)n1CCCN1CCOCC1	2.9	-9.0	12.2*	3.2	4.7	-5.3	-3.1
C=C(C)[C@@H]1CCC2(C(=O)O)CC[C@]3(C)[C@H](CC[C@@H]4[C@@]5(C)CCC(=O)C(C)(C)[C@@H]5CC[C@]43C)[C@@H]12 (some centres undefined)	2.0	-2.6	1.2	1.5	-0.2	x	x
CC(=O)c1c(C)[nH]c(C(=O)Nc2cccc(C#N)c2)c1C	9.8*	2.3	-3.3	3.1	3.4	-16.3	-14.9
CCNC(=O)C/C(C)=N/NC(=O)C1CCCCC1	10.6*	-0.9	7.7	-1.8	-2.6	0.2	-0.7
O=C(Cc1ccccc1)NCCCN1CCN(CCCNC(=O)Cc2ccccc2)CC1	11.4*	1.3	5.4	4.7	5.3	-4.7	-3.1
Fc1ccc(C(c2nnnn2C2CCCC2)N(Cc2ccco2)CC2CCCO2)cc1 (centres undefined)	11.0*	-6.7	11.5*	1.8	-0.8	-6.9	-0.3
COC(=O)CN(Cc1cn(Cc2ccccc2)nn1)S(=O)(=O)c1ccccc1Br	2.0	2.4	6.7	0.4	2.1	x	x
CC(NCC(=O)Nc1ccccc1C(=O)NC1CC1)c1ccc(S(N)(=O)=O)cc1 (centres undefined)	-5.8	3.9	-3.7	1.1	-1.4	x	x
CC(C)[C@H](NC(=O)c1ccco1)C(=O)OCc1cc(=O)n2c(n1)sc1ccccc12	-3.5	8.7	-13.0	3.5	4.4	x	x
O=C(C[n+]1cc(-c2ccc(F)cc2)n2c1CCC2)Nc1nc(-c2ccc(F)cc2)cs1	12.2*	-1.8	7.8	-0.1	0.8	0.2	-35.1
Cn1cc(C2(c3c[nH]c4ccccc34)CCN(C(=O)OC(C)(C)C)CC2)c2ccccc21	0.9	-1.8	-0.8	-6.3	6.2	x	x
CC(C)Oc1cccc(-c2n[nH]c(=S)n2N=Cc2cccc([N+](=O)[O-])c2)c1	2.0	-0.1	0.1	-1.8	6.1	x	x
CC1CCC(NC(=O)CN2C(=O)c3ccccc3S2(=O)=O)CC1 (centres undefined)	12.2*	-5.8	-0.5	1.4	-0.5	-2.0	1.3
COC(=O)[C@]12C[C@H](CC(=O)NCCc3ccccc3OC)C(=O)N(Cc3ccco3)C1=C[C@H](COCc1ccccc1)O[C@@H]2C	-0.3	6.1	-3.4	2.2	2.8	x	x
Cc1nn(CCC(=O)NNC(=O)Nc2ccc(F)cc2)c(C)c1[N+](=O)[O-]	0.8	-2.1	1.7	1.5	2.5	x	x
CC(=O)c1ccc(OCC(C)C)c(CC(C(N)=O)C(N)=O)c1	7.3	-2.9	11.9*	2.5	4.7	-6.1	0.9
Cc1cnc(C(=O)OCC(=O)Nc2ccc(Cl)cc2)cn1	11.6*	-7.2	5.2	6.0	2.2	-7.7	-4.2
CCC1CCCCN1C(=O)c1ccccc1OC1CCN(S(C)(=O)=O)CC1 (centres undefined)	-1.5	2.2	-4.9	1.8	0.2	x	x
NC(=S)N=Nc1c(O)n(CC(=O)Nc2ccccc2)c2ccccc12	7.0	-9.5	2.0	-2.8	-2.8	x	x
O=C(NC1CCCCC1)c1cc(-n2cnnc2)ccc1Cl	9.8*	2.8	-2.6	1.0	1.4	1.6	3.8
CC(C)C(C(=O)NCc1ccco1)N(C(=O)CNS(=O)(=O)c1ccccc1)C1CCCC1 (centres undefined)	3.0	-9.4	12.5*	5.0	2.3	-0.8	3.6
O=C(/C=C/c1cccc([N+](=O)[O-])c1)Nn1c(-c2ccccc2F)nc2ccccc2c1=O	11.6*	-1.7	9.6	6.7	2.8	-1.6	0.3
C=CCC[C@@H](Cc1ccc(F)cc1)C(=O)OC[C@@H]1CCCN1C(=O)[C@@H](CC=C)CC(=O)N[C@@H](CO)Cc1ccccc1	10.8*	-6.6	5.1	-4.9	-1.2	-6.2	-0.3
C=C(C)Cn1c(SCC(=O)N/N=C(\C)c2ccc([N+](=O)[O-])cc2)nnc1-c1ccc(Br)cc1	10.0*	4.2	10.9*	3.1	4.6	1.7	2.7
CCN(C[C@H]1N[C@@](C)(C(=O)OC)[C@H]2C(=O)N(C)C(=O)[C@@H]12)S(=O)(=O)c1ccc(-c2ccccc2)cc1	-0.8	1.8	-0.4	-0.1	1.6	x	x
SMILES	PLC-gamma1 inh	MBD2 DNA inh	PLCb3 inh	UHRF1 binding	LEDGF integ inh	PLCgamma1 ctr	PLCbeta3 conf
O=C(O)CCC(=O)N1CCc2cc(S(=O)(=O)N(CCc3ccccc3)Cc3ccccc3)ccc21	10.2*	4.5	4.0	6.9	7.7	-2.8	-6.3
COC(=O)[C@]1(C#N)CC(=O)N(c2ccccc2)[C@@H]1c1ccccc1	-0.7	-4.8	-0.5	1.0	1.9	x	x
Cn1c(=O)c2c(-c3ccccc3)n(-c3cccc(O)c3)cc2n(C)c1=O	-13.3	-1.0	-24.2	-2.3	-5.4	x	x
S=C(NCc1ccco1)Nc1ccc(Br)cn1	-6.1	-3.8	-13.1	-3.2	1.0	x	x
CC1CCCCN1C(=O)c1ccccc1OC1CCN(S(C)(=O)=O)CC1 (centres undefined)	9.5*	-7.0	3.1	4.1	6.0	-6.2	-7.3
FC(F)(F)c1ccccc1NC(=S)Nc1ccccc1	10.7*	5.6	-4.7	3.9	-4.7	-3.3	-1.6
O=C1CCC(CNc2ccccc2)N1c1ccccc1 (centres undefined)	5.0	5.2	3.1	5.7	8.3	x	x
COC(=O)C1CN(Cc2ccc(F)cc2)CCS(=O)(=O)N1Cc1ccccc1 (centres undefined)	5.1	0.0	6.3	2.1	7.2	x	x
CCCCn1c(N)c(N(CCOC)C(=O)c2ccc(NC3CC3)c([N+](=O)[O-])c2)c(=O)[nH]c1=O	-3.2	-7.3	-8.4	-3.1	-0.3	x	x
CC(C)COP(=O)(CNC(=O)CN1C(=O)c2ccccc2S1(=O)=O)OCC(C)C	9.8*	-1.8	1.2	0.6	-0.3	-9.5	-3.3
OC(COC1CCCCC1)CN1CCN(c2ccccc2)CC1 (centres undefined)	12.9*	-6.2	5.6	0.8	-1.5	-6.9	-2.8
CCCCN(CCCNC(=O)Cn1nc(CC)n2c(cc3sc(C)cc32)c1=O)Cc1ccccc1	3.9	5.4	-9.7	0.3	-3.0	x	x
COC(=O)[C@]12C[C@H](CC(=O)N3CCCC3)C(=O)N(Cc3ccc(Cl)cc3Cl)C1=C[C@H](C(C)(C)C)O[C@@H]2C	3.1	-2.1	4.3	-2.1	-3.0	x	x
Cc1ccc(C(=O)NC(C)CCc2ccccc2)cc1[N+](=O)[O-] (centres undefined)	12.7*	-0.1	2.9	5.3	-1.7	-2.4	-2.5
COCOc1cccc(CN2CCC2(C)C(=O)Nc2ccc(C)c(O)c2)c1 (centres undefined)	2.2	-3.5	-5.8	-1.0	-2.2	x	x
COc1cccc(C(=O)NC2CC3CCCC(C2)N3CC(=O)Nc2ccc(N(C)C)cc2)c1 (centres undefined)	10.7*	-10.4	5.5	-1.0	-0.2	-3.7	0.3
Cc1ccc(NC(=S)NCc2ccc(Cl)cc2)c(C)c1	10.6*	-0.8	-1.3	-0.6	2.5	-3.0	-4.9
O[C@@H]1[C@@H](O)[C@H](n2c3ccc(Cl)cc3c3ccc4c5cc(Cl)ccc5[nH]c4c32)OC[C@H]1O	-3.3	-1.5	-4.0	-2.3	5.7	x	x
Cc1ccn2c(Cc3ccccc3)c(-c3ccc(Br)cc3)nc2c1	-8.1	8.9	-6.0	20.4	1.5	x	x
